Compounds with a hit are over-represented: about 6% of the library has one in this group of screens.
D1 antagonist = Antagonist of Human D 1 Dopamine Receptor: qHTS | HEK293 TREx D1 cells, calcium flux, dopamine EC80; active compounds read low | activity change, negative = inhibition, % at 10 µM | actives 3.2% (n = 360,000) | AID 504652, 2011; in the data active = activity change below about -30%; note: % is set by controls: 0 for no effect and ±100 for the full control effect
Target sequence (P21728 whole entry, looked up): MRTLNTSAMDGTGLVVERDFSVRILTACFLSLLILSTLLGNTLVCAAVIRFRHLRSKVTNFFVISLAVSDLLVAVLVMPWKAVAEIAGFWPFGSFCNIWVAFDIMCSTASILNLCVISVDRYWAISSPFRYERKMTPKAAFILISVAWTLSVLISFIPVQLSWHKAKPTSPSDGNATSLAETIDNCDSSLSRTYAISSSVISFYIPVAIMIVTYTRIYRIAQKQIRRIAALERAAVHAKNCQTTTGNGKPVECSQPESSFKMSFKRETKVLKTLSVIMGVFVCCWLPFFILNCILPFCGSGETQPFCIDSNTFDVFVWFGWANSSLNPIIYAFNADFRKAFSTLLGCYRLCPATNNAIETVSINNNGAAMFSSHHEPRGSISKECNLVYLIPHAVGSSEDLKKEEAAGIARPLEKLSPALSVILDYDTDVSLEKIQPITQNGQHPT
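Compound effects on dopamine-evoked calcium signalling were measured in tetracycline-induced HEK293 Trex D1 cells. Dopamine at EC80 followed a 180 s compound pre-read, and fluorescence was tracked kinetically for 180 s more.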
DRD3 antagonist = qHTS of D3 Dopamine Receptor Antagonist: qHTS. D(3) dopamine receptor (Homo sapiens), P35462. D3R cells, DiscoveRx beta-arrestin luminescence, antagonist mode; active compounds read low. max response, negative = inhibition, %. actives 2.5% (n = 360,000); in the data active = max response below about -50%; note: % is set by controls: 0 for no effect and ±100 for the full control effect
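Cells plated overnight at 1500 cells/well, then exposed to library compounds with dopamine controls for 90 minutes at 37 degrees C. DiscoveRx reagent added for 30–60 minutes at room temperature; luminescence read, quantitative HTS format.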
D1 potentiator = Potentiators of Human D1 Dopamine Receptor: qHTS. D(1A) dopamine receptor (Homo sapiens), P21728. HEK293 TREx D1 cells, calcium flux, dopamine EC20 potentiation. potentiation, % at 10 µM. actives 0.036% (n = 360,000); in the data active = potentiation above about 30%; note: 0% is about no effect
D1 agonist = Allosteric Agonists of the Human D1 Dopamine Receptor: qHTS; AID 504660, 2011; HEK293 T-REx D1 cells, calcium flux, agonist mode; D(1A) dopamine receptor (Homo sapiens), P21728; activation, % at 2 µM; actives 1% (n = 360,000); in the data active = activation above about 30%; note: 0% is about no effect
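Agonism was scored from calcium flux recorded over 180 s (1 read/s) after pintool compound addition, following a 10-cycle baseline. Cells were inducible force-coupled HEK293 TREx D1, plated overnight at 30 C and loaded with no-wash calcium dye.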
D3 ag = qHTS of D3 Dopamine Receptor Agonist: qHTS; actives 0.58% (n = 410,000); max activation, %; D3R DiscoveRx beta-arrestin cells, luminescence, 90 min; D(3) dopamine receptor (Homo sapiens), P35462; in the data active = max activation above about 30%; note: 0% is about no effect
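Agonist mode: compounds and dopamine controls were applied to plated cells for 90 min at 37 degrees C after an overnight attachment at 1500 cells/well. Luminescent read-out followed 30 - 60 minutes at room temperature with DiscoveRx detection reagent.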
The depositor's hits bear a star; ? = inconclusive; . = no result shown.

SMILES | D1 antagonist | DRD3 antagonist | D1 potentiator | D1 agonist | D3 ag
CCN(CC)S(=O)(=O)c1ccc(NC(=O)COC(=O)CNS(=O)(=O)/C=C/c2ccccc2)cc1 | -30.9* | -9.3 | -5.7 | 6.3 | 1.6
CC(=O)OCC(=O)[C@@]1(O)CC[C@H]2[C@@H]3CCC4=CC(=O)CC[C@]4(C)C3=CC[C@@]21C | . | . | . | . | -3.4
CC(=O)N1CCN(c2nc(N)c(C#N)c(CC#N)c2C#N)CC1 | -65.1* | -10.6 | -11.3 | 1.9 | 0.9
Cc1cc(Cl)c(OCCOCCN2CCCC(C)C2)c(Br)c1 (centres undefined) | -2.5 | ? | -2.0 | 2.3 | -13.8
COc1cccc(C(=O)NCCc2csc(-c3cccc(F)c3)n2)c1OC | -7.9 | . | -4.5 | -0.9 | 3.9
Cc1cc(C)n(S(=O)(=O)c2ccccc2[N+](=O)[O-])n1 | -55.7* | -9.9 | 1.6 | 5.1 | -5.9
O=c1c2[nH]c3ccccc3c2nc(SCc2cccc(F)c2)n1-c1ccccc1 | -13.4 | . | 0.2 | 1.7 | -17.7
Cc1cccc(C)c1-n1nnnc1C(C1CC1)N1CCN(C/C=C/c2ccccc2)CC1 (centres undefined) | . | -78.8* | . | . | 1.0
C/C(=N\NC(=O)c1cc(-c2ccc(C)s2)nc2ccccc12)c1cccnc1 | -4.0 | 5.0 | -3.5 | 2.0 | -11.1
Cc1ccsc1/C=C/c1n[nH]c(=O)c(C#N)c1C | -32.8* | 0.6 | 0.0 | -0.1 | 4.0
CCOC(=O)CN1C(=O)S/C(=C/C=C/c2ccc(N(C)C)cc2)C1=O | -18.1 | -0.8 | -6.3 | 105.0* | -1.4
COc1ccccc1CNC(=O)C1CCCN(c2nn3cc(-c4ccc(F)cc4)nc3s2)C1 (centres undefined) | 3.2 | . | 2.1 | 0.1 | -2.7
Cc1ccc(NC(=O)CN2CCOCC2)cc1 | 16.8 | -0.5 | 0.2 | 1.7 | 2.8
CCc1ccc(C2C(C#N)=C(N)C(C#N)(C#N)C3=CCC(C(C)(C)C)CC32)cc1 (centres undefined) | 3.7 | -93.4* | -1.7 | -0.5 | -11.9
CC(Cc1ccccn1)NC(=O)c1ccc(OC2CCN(CCc3ccccc3)CC2)cc1 (centres undefined) | -13.6 | -66.2* | -0.8 | 3.4 | -9.8
Cc1ccc2c(c1)C1CN(C)CCC1N2S(=O)(=O)c1ccc(C(C)C)cc1 (centres undefined) | -31.1* | -14.4 | -5.8 | 3.3 | -21.9
Cc1cc(NC(=O)CNCC(c2ccccc2)N(C)C)c([N+](=O)[O-])cc1C (centres undefined) | 7.1 | -53.8* | -3.0 | 6.5 | 3.3
COc1cccc(CCN2CCC(CNS(=O)(=O)c3cc(-c4cc(C)no4)ccc3OC)CC2)c1 | -1.6 | -13.1 | -7.4 | 22.8 | -4.3
O=C(O)/C=C/c1ccc([N+](=O)[O-])o1 | -0.3 | 1.6 | 0.5 | -0.5 | 4.3
Cc1cc(-c2nnc(SCC(=O)c3ccc(Cl)cc3)o2)no1 | -33.3* | 0.8 | -6.4 | 9.4 | -3.2
CCOc1c(Cl)cc(/C=C/C(=O)N(CC)CC(=O)Nc2ccc(NC(C)=O)cc2)cc1OC | -14.4 | -52.7* | -3.5 | 8.0 | -8.7
COc1ccccc1N1CCN(CCCCOc2c(OC)cccc2OC)CC1 | -29.4 | -108.2* | -14.2 | 0.3 | -15.7
Cc1cccc(-c2cc3nc4c(c(N5CCOCC5)n3n2)CCCC4)c1 | -8.4 | 16.9 | -0.6 | 0.6 | 11.0
O=C1C=CC(=O)N1Cc1ccccc1 | 12.1 | -139.5* | -2.5 | 2.0 | -110.6
CC(C)CC(C(=O)NCC1CCCO1)N(C(=O)Cn1nnc(-c2ccc(F)cc2)n1)c1ccccc1F (centres undefined) | 2.8 | 36.4 | -4.1 | 0.1 | 0.1
SMILES | D1 antagonist | DRD3 antagonist | D1 potentiator | D1 agonist | D3 ag
Cc1cnc(NC(=O)c2ccc3c(c2)C(=O)N(Cc2cccnc2)C3=O)s1 | -32.9* | 6.5 | -1.9 | 2.3 | -0.7
COc1ccc(NC(=O)c2c(NC(=O)COc3ccccc3)sc3c2CCCCC3)cc1 | -36.8* | . | 3.2 | -1.0 | -8.3
Cc1sc2ncnc(NCC(c3ccco3)N(C)C)c2c1C (centres undefined) | -34.8* | -12.6 | -5.5 | 10.3 | -5.3
O=C(Nc1ccccc1F)c1csc(COCCO)n1 | . | -134.2* | . | . | -23.8
CSC1=NSC2=NC(=O)/C(=C\c3cccs3)C(=N)N12 | -3.4 | -15.0 | -21.8 | 4.5 | -2.6
O=C(COc1ccc(/C=C2/NC(=O)NC2=O)cc1)Nc1ccc(F)cc1 | -8.6 | 1.0 | -3.8 | 5.3 | -7.3
COc1ccc(N2CCN(c3nc4cc(C)ccc4cc3C=O)CC2)cc1 | -1.5 | -1.7 | -0.6 | 0.3 | 31.4*
Cc1ccc(/C(N)=N/OC(=O)Cc2cccs2)cc1 | 10.4 | 8.0 | 6.7 | 0.3 | -5.5
CCc1ccc(OCC(=O)Nc2ccncc2)cc1 | -11.8 | 44.4 | -3.4 | 15.1 | 3.1
COc1ccc2oc(C(=O)OCC(=O)Nc3ccc(N4CCOCC4)cc3)c(C)c2c1 | -30.9* | 4.5 | -19.8 | 0.5 | 3.7
Cc1cc(C(=O)N/N=C/c2ccccn2)n[nH]1 | -47.6* | -6.5 | -6.1 | 0.8 | 1.6
COc1ccccc1CNC(=O)Cc1ccccc1 | -2.9 | -7.6 | -1.9 | 2.3 | 0.5
Cc1cc(SC#N)cc(C)c1NC(=O)CCl | -12.9 | -9.6 | 0.5 | 2.3 | -4.6
CCN(CC)S(=O)(=O)c1cc(-c2nnc(-c3ccc(Br)cc3)o2)ccc1Br | 5.4 | -64.8* | -2.1 | 2.2 | -9.6
C/C(=N/Nc1ccnc2cc(Cl)ccc12)c1ccc(O)cc1 | -24.7 | -54.1* | -8.1 | 6.0 | -57.1
Cc1noc(C)c1C(=O)Nc1sc2c(c1C(N)=O)CCC2 | -11.8 | 2.2 | 2.2 | 14.0 | 8.8
CCN(CC(=O)Nc1ccc(NC(C)=O)cc1)C(=O)CCCOc1ccc(C(C)(C)C)cc1 | 0.0 | 5.8 | 6.6 | 31.8* | 2.1
CCCSCCCNC(=O)c1ccc2c(c1)sc1nc(-c3ccc(OCC)cc3)cn12 | 1.9 | . | -2.1 | -0.3 | 14.5
Cc1ccc2c(c1)C(=O)CC(O)(C(F)(F)F)O2 (centres undefined) | -6.0 | -5.4 | -4.7 | 0.5 | -0.8
c1ccc(N2CCN(Cc3nc4ccccc4[nH]3)CC2)nc1 | -9.4 | 3.5 | -0.3 | -1.3 | 0.4
CCN1CCN(c2ccc(S(=O)(=O)N3CCOCC3)cc2NC(=O)c2cc(Cl)nc3ccccc23)CC1 | -32.6* | 10.5 | -3.7 | 3.6 | 2.7
CCC1CCCCN1CC(C)(C)NS(=O)(=O)c1ccccc1 (centres undefined) | -44.4* | 3.2 | 5.3 | 2.2 | -4.7
Cc1cc(C)cc(NC(=O)N2CCC(N3CCCCC3)CC2)c1 | -5.9 | . | -1.5 | 0.5 | -4.7
CN1c2ccccc2C(O)=C(C(=O)Nc2ccccc2)S1(=O)=O | . | 8.7 | . | . | 0.1

Source: PubChem (National Center for Advancing Translational Sciences (NCATS))
